Hit rate of the full screen: of about 150,000 compounds, about 540 (0.36%) showed an effect of 50% or more. The full list was thinned out, with strong results kept by preference.
Each compound was assayed on Plasmodium falciparum (assay: Primary screen in NF54 nanoGlo assay, in single point, at 2uM, 72h; a lower Z score goes with more inhibition). Conditions: timepoint 72 hour.
Assay type: functional, Erythrocyte

SMILES | % Inhibition | Z score
COc1ccc(-c2c(-c3ccc(Cl)cc3)[nH]c3c2c(=O)[nH]c(=O)n3C)cc1 | -5% | 0.54
N#Cc1nc2c(S(=O)(=O)c3ccccc3)c(N)n(Cc3ccc(Cl)cc3)c2nc1C#N | -16% | 2.57
CCNC(=O)N1CCN(c2ccc(-c3noc(C(F)(F)F)n3)cn2)CC1 | 12% | -1.6
CN1CCC(NC(=O)NCC2(CO)CCC2)C1c1ccccc1 (stereo not given) | -12% | 2.33
CC[C@@]1(C)CCCN(C(=O)Cc2c(C)noc2Cl)C1 | 85% | -13.67
C[C@H]1CCN(c2nc(-c3ccccn3)nc3c2CCC3)C1 | 90% | -12.13
Cn1c(C(=O)N2CC[C@H](N)C2)ccc1-c1ccccc1Br | 0% | 0.05
CCc1noc(Cc2c(C)nn(-c3ccccc3)c2C)n1 | -5% | 0.89
Cc1c2c(=O)n(-c3nc4ccccc4s3)n(CC(=O)Nc3ccc(F)cc3)c2cc(=O)n1CCCN1CCOCC1 | -30% | 3.47
O=C1Nc2ccc(F)cc2C12CCNC2c1ccc2c(c1)OCCO2 (stereo not given) | 31% | -3.54
Cn1ccnc1CN1C[C@@H](F)C[C@H]1CNc1ncnc2c1CCCCC2 | -4% | 0.8
CCC1CCC(C(=O)NCC(=O)N2CCn3cncc3C2)CC1 (stereo not given) | -22% | 2.8
CN(Cc1cnc2ccccc2c1)c1cnn(C)c1 | 1% | -0.16
COc1ccccc1-n1c(=O)n(C2CCCC2)c(=O)c2c1ncn2Cc1ccccc1Cl | 37% | -4.79
Cn1nc(-c2nc(-c3ccc(F)cc3)no2)c2c1CCN(C(=O)c1cccc(Cl)c1)C2 | 66% | -7.55
CCO[C@H]1CN(C(=O)Cc2nc(C)sc2C)C[C@@H]1O | 0% | 0.05
NC(=O)Cc1nc(CC(F)(F)F)n(C2CCCCC2)n1 | 0% | 0.02
CN(C)C1(CC2CC2)CCN(Cc2cccc(C#N)c2)CC1 | -3% | 0.54
Clc1cccc(-c2ccc(CN3CCN([C@H]4CCNC4)CC3)o2)c1 | -17% | 1.55
Cc1cc(C(=O)Nc2nc(C)cs2)on1 | -13% | 2.13
CNC(=O)[C@@H]1C[C@H](Oc2ccccc2)CN1S(C)(=O)=O | -12% | 1.64
CN1CCCN(c2ccc3ccc(F)cc3n2)CC1 | -5% | 0.48
COc1ccc(-[n+]2c(-c3ccc(-c4ccccc4)cc3)cn3c2COCC3)cc1 | 58% | -11.93
O=C(NCc1ccccc1)c1[nH]cnc1C(=O)N1CCCCC1 | 11% | -1.23
CC(C)CC[C@@H](CCNCc1ccccn1)c1ccc(Cl)cc1 | 25% | -3.14
CCn1cc(NC(=O)c2cc(C3CC3)nc3onc(-c4cnn(CC)c4C)c23)c(C)n1 | 8% | -1.2
Cc1cccc(CN(CC2CCN(C3Cc4ccccc4C3)CC2)C[C@H]2CCCO2)n1 | -1% | 0.18
COCc1ccc(CNCc2cc3cc(Cl)c(Cl)cc3[nH]2)cc1 | -13% | 1.44

SMILES | % Inhibition | Z score
CC(=O)N(CC[C@]1(Cc2ccccc2Cl)CCOC(C)(C)C1)Cc1ccco1 | 32% | 1.22
CNC(=O)[C@H]1CCN(c2ncc(F)c(OC)n2)C1 | -10% | 1.93
Cn1cc(Br)c2nc[nH]c(=O)c21 | -14% | 1.39
CNc1nc(N2CCOCC2)nc2ccccc12 | 2% | -0.34
Cc1cc(C(F)(F)F)n(C[C@@H](C)Cn2cc(-c3cncnc3)nn2)n1 | -6% | 0.77
CC(C)c1cc(=O)[nH]c(-n2nc(C3CC3)cc2NC(=O)c2ccc(F)cc2)n1 | 90% | -16.95
COc1cc(CN2C(=O)C(C)C(C)C2=O)ccn1 (stereo not given) | -12% | 1.96
COc1ccc(C2CC(c3ccc(C)cc3)n3ncnc3N2C(=O)c2ccccc2)cc1 (stereo not given) | 32% | -3.62
O=C(N[C@@H](Cn1nccn1)c1ccccc1)c1cc(-c2ccccc2)n[nH]1 | -4% | 0.69
Cc1ccc(CCC(=O)NC(c2ccccc2)C(C)C(=O)O)o1 (stereo not given) | 5% | -0.67
COc1ccccc1C(=O)NC1=NN2C(=NC(c3ccc(Cl)cc3)=C[C@H]2c2ccc(Cl)cc2)N1 | 97% | -10.07
COc1ccc(C(=O)OCC(=O)Nc2cc(C3CC3)nn2-c2ccccc2)c(O)c1 | -7% | 1.34
CCOC(=O)c1n[nH]cc1CNCc1cccnc1N(C)C | 4% | -0.61
O=C(c1n[nH]c2c1CCCCCC2)N1CCC(c2nc(C3CCOCC3)no2)CC1 | -3% | 0.4
Cc1n[nH]c(=O)c2c1cnn2-c1ccccc1 | 21% | -2.61
COC(=O)[C@H](CN)Oc1ccc(F)cc1 | 2% | -0.27
COCC(=O)N[C@H]1CO[C@H]2[C@@H]1OC[C@@H]2Nc1nccc(-c2cccc(C#N)c2)n1 | 50% | -0.95
C[C@H](NC(=O)c1ccco1)c1cc2c(cc1Br)OCCCO2 | 60% | 0.9
Nc1ccc(C2(c3ccc(N)cc3)c3ccccc3C(=O)c3ccccc32)cc1 | 18% | -2.61
COc1ccc(-c2cc(N3CC[C@H](NC(=O)c4ccc(C)cc4)C3)[nH]n2)cc1 | -10% | 1.05
Cn1c(-c2ccccc2)cn2cc(-c3ccc(Cl)cc3)nc12 | 54% | -1.03
CCC(=O)NC1=NN2C(=NC(c3ccc(Cl)cc3)=C[C@H]2c2ccc(F)cc2)N1 | 5% | -0.64
COC1CCCC1NC(=O)Nc1ncc(Br)cc1C (stereo not given) | 74% | -9.34
CN1CCC(N(CCc2ccccc2)C(=O)c2cccc3cnccc23)CC1 | -4% | 0.65
Cc1ccc(S(=O)(=O)N2CCN(C(=O)NCc3nccn3C)CC2)cc1 | -12% | 2.31
Cc1ccc(C2=C[C@@H](c3ccc(C)cc3)n3nc(NC(=O)c4cccc(Cl)c4)nc3N2)cc1 | 16% | -2.03
Cn1cccc1-c1nc2cc(N)ccc2[nH]1 | -3% | 0.34

— ChEMBL document CHEMBL4888484, “Replenishing the malaria drug discovery pipeline: Screening and hit evaluation of the MMV Hit Generation Library 1 (HGL1) against asexual blood stage Plasmodium falciparum ,using a nano luciferase reporter read-out” (2022)
